Laboratory results from PubChem BioAssay (Tox21).
Records with an inconclusive call do not appear. Activity calls are given as the source filed them. Unless noted, the call rests on the fitted dose curve; in most records, active means well fitted curve in the direction sought with a large enough effect in the repeat runs; inconclusive means weak or mixed curves; inactive means no such curve, though single readings can be large; an effect the other way counts as inactive or inconclusive.

Experiments:
[1] = qHTS assay to identify small molecule antagonists of the sonic hedgehog signaling (Shh) pathway (AID 1259369; calls by dose curve; further: nearly all actives have a fitted effect of over 45% in size)
Summary of the method: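 3T3Gli1-Luc, conditioned-medium-stimulated, 24hr cpd, 37C/5% CO2; Gli1-driven firefly Luc luminescence after 30min RT with luciferase reagent. Cells plated 4hr before cpd.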

[2] = biological target: Estrogen receptor beta (Homo sapiens) (UniProt Q92731); assay: qHTS assay to identify small molecule agonists of the estrogen receptor beta (ER-beta) signaling pathway (AID 1259377; active means well fitted activation curve with a large enough effect in the signal ratio in the repeat runs, not every such curve was filed as active; the % refers to the signal ratio)
Chain of Estrogen receptor beta (Homo sapiens) (Q92731 whole entry, looked up): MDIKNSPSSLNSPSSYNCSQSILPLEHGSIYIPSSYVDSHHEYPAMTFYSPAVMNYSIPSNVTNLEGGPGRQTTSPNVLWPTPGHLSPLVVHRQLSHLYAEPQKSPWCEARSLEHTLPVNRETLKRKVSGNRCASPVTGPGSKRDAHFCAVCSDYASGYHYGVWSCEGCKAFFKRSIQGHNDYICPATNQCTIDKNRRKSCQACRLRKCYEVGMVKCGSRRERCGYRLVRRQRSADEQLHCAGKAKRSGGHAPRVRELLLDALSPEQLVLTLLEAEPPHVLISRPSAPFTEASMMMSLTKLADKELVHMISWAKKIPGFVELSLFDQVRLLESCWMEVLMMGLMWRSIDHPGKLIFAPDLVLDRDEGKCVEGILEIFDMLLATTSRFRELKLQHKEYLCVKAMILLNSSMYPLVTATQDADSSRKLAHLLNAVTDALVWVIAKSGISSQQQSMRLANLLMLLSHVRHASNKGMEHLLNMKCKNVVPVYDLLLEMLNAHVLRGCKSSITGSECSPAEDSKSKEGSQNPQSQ
Summary of the method: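 HEK293T ER-beta-UAS-bla; 2% charcoal-stripped FBS; cells pre-incubated 6 hr, compound 16 hr, 37C/5% CO2; LiveBLAzer B/G FRET substrate 2 h RT; fluorescence intensity read.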

[3] = biological target: Estrogen receptor beta (Homo sapiens) (UniProt Q92731); assay: qHTS assay to identify small molecule antagonists of the estrogen receptor beta (ER-beta) signaling pathway (AID 1259378; active means well fitted inhibition curve with a large enough effect in the signal ratio in the repeat runs, not every such curve was filed as active; the % refers to the signal ratio)
Summary of the method: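 Antagonist mode: compounds added to beta-lactamase reporter HEK293T ER-beta-UAS cells stimulated with E2 (1nM final), 16 hr at 37C. LiveBLAzer B/G FRET substrate, 2 hours room temperature, fluorescence read-out.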

[4] = qHTS assay to identify small molecule agonists of the androgen receptor (AR) signaling pathway in the presence of an antagonist - cell viability counter screen (AID 1259379);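 further: MDA-kb2 human breast cancer cells carrying an MMTV luciferase reporter; series mostly up to about 92 µM; nearly all actives have a fitted effect of over 25% in size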
Summary of the method: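 Cells: MDA-kb2 (MMTV-luc, AR and GR elements), 3,000/well, 5 hr settle. Added: nilutamide 3.0uM final, then compounds (15 conc.). Incubation: 16 hr, 37C, no CO2. Read-out: CellTiter-Fluor, 1 hr, fluorescence.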

[5] = qHTS assay to identify small molecule agonists of the estrogen receptor beta (ER-beta) signaling pathway - cell viability counter screen (AID 1259380); further: nearly all actives have a fitted effect of over 30% in size
Summary of the method: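 HEK293T ER-beta-UAS-bla; 2% CS-FBS; 6 hr pre-plate, 16 hr cpd at 37C/5% CO2; LiveBLAzer read first, then CellTiter-Glo 30 min RT, luminescence.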

[6] = qHTS assay to identify small molecule antagonists of the estrogen receptor beta (ER-beta) signaling pathway - cell viability counter screen (AID 1259382);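 further: HEK293T cells carrying ER-beta-UAS-bla reporter stimulated with estradiol; series mostly up to about 92 µM; nearly all actives have a fitted effect of over 55% in size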
Summary of the method: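 Cells: ER-beta-UAS-bla HEK293T, 2,000/well, 2% CS-FBS, 6 hr settle. Cpd + E2 (1nM final), 16 hr, 37C/5% CO2. Bla FRET substrate 2 hr RT, then CellTiter-Glo 30 min RT, luminescence.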

[7] = qHTS assay to identify small molecule agonists or antagonists of the thyroid stimulating hormone receptor (TSHR) signaling pathway - wild type cell line counter screen (AID 1259384; calls by dose curve)
Summary of the method: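 Counter screen in untransfected Hek293: compounds (15-point titration, triplicate) plus phosphodiesterase inhibitor Ro20-1724 added after 18 h plating; 30 min RT. Intracellular cAMP via competitive d2/cryptate immunoassay, 1 h incubation.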

[8] = biological target: Thyrotropin receptor (Homo sapiens) (UniProt P16473); assay: qHTS assay to identify small molecule antagonists of the thyroid stimulating hormone receptor (TSHR) signaling pathway (AID 1259385; calls by dose curve; further: nearly all actives have a fitted effect of over 20% in size)
Chain of Thyrotropin receptor (Homo sapiens) (P16473 whole entry, looked up): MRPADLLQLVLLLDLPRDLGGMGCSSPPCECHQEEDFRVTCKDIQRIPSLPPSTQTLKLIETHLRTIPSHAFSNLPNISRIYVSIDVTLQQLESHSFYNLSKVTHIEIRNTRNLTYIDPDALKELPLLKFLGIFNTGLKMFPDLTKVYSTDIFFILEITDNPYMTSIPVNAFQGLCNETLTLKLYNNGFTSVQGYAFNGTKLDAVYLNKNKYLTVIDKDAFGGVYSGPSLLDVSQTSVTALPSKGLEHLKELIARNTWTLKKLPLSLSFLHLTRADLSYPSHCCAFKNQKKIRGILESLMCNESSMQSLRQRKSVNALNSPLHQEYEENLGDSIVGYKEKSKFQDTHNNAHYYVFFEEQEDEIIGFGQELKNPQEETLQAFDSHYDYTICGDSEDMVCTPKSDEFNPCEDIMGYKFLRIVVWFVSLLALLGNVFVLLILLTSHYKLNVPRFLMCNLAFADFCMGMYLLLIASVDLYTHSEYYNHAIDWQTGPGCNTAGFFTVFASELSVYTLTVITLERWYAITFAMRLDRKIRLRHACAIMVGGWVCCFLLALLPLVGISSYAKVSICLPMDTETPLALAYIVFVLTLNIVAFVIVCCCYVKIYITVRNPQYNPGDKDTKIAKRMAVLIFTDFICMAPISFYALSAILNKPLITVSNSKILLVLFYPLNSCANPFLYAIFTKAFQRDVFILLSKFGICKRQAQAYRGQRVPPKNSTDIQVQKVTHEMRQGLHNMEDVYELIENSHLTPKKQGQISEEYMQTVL
Summary of the method: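 Antagonist mode: compound-treated TSHR-expressing HEK293 cells were stimulated with 1.5 ng/mL TSH (final) in presence of Ro20-1724 for 30 min at RT. HTRF cAMP detection after 1 h; each compound tested at 15 concentrations, triplicate.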

[9] = qHTS assay to identify small molecule agonists of the estrogen receptor alpha (ER-alpha) signaling pathway in the presence of an antagonist - cell viability counter screen (AID 1259386);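 further: series mostly up to about 92 µM; cells exposed to compounds for 22 h at 37 °C before the viability read; nearly all actives have a fitted effect of over 30% in size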
Summary of the method: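 VM7Luc4E2, stripped-serum pre-culture 5 d; 24hr plating; +ICI-182,780 10.0nM final; cpds 15 conc, 22hr, 37C/5% CO2; CellTiter-Fluor added at 21hr, fluorescence 1hr later.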

[10] = biological target: Progesterone receptor (Homo sapiens) (UniProt P06401); assay: qHTS assay to identify small molecule agonists of the progesterone receptor (PR) signaling pathway (AID 1346784; calls by dose curve; further: nearly all actives have a fitted effect of over 30% in size)
Chain of Progesterone receptor (Homo sapiens) (P06401 whole entry, looked up): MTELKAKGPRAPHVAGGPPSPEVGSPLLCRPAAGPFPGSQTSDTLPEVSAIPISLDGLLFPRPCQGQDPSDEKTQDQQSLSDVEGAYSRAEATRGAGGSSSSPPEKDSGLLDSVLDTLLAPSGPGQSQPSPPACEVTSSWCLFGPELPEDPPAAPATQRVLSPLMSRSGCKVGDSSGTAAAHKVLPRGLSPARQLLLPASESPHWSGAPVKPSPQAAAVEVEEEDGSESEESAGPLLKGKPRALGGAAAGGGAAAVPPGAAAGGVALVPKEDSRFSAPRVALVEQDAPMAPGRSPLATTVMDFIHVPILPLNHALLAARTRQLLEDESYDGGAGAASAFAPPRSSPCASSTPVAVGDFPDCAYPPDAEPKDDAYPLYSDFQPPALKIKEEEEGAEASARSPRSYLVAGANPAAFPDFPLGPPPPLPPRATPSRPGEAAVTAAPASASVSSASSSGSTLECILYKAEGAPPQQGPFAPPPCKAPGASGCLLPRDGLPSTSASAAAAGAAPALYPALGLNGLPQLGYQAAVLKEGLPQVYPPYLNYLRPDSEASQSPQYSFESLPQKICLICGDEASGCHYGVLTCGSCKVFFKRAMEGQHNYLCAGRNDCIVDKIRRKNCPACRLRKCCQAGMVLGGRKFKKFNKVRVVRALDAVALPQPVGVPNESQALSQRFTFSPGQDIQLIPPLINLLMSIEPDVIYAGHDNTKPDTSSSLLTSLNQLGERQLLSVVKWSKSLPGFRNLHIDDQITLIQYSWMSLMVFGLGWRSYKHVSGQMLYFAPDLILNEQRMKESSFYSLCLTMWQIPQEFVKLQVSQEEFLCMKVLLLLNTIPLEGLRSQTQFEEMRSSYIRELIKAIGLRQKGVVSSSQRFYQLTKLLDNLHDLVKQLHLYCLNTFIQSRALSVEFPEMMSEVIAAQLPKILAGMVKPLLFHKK
Summary of the method: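 Beta-lactamase reporter read-out: after 16 hr compound treatment at 37C and a further 2 hr at room temperature with LiveBLAzer B/G FRET substrate, fluorescence was measured in PR-UAS-bla HEK 293T cells grown in 2% charcoal-stripped serum.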

[11] = biological target: Progesterone receptor (Homo sapiens) (UniProt P06401); assay: qHTS assay to identify small molecule antagonists of the progesterone receptor (PR) signaling pathway (AID 1346795; active means well fitted inhibition curve with a large enough effect in the signal ratio in the repeat runs, not every such curve was filed as active; the % refers to the signal ratio)
Summary of the method: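 Read-out is fluorescence from the LiveBLAzer B/G FRET substrate, cleaved by a UAS-controlled beta-lactamase in PR-UAS-bla HEK293T cells after 16 hr exposure to compound plus 1 nM promegestone (final), followed by 2 hr at room temperature.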

[12] = qHTS assay to identify small molecule agonists of the progesterone receptor (PR) signaling pathway - cell viability counter screen (AID 1346799; calls by dose curve; further: nearly all actives have a fitted effect of over 45% in size)
Summary of the method: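 Luminescence from CellTiter-Glo, added after the beta-lactamase FRET read in the same wells, gave cytotoxicity in PR-UAS-bla HEK293T cells treated with compounds for 16 hr at 37C.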

[13] = qHTS assay to identify small molecule antagonists of the TGF-beta/Smad signaling pathway - cell viability counter screen (AID 1346824); further: nearly all actives have a fitted effect of over 50% in size
Summary of the method: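 Cytotoxicity counter-screen run in the same wells as the beta-lactamase Smad reporter read: CellTiter-Glo luminescence after 30 min at room temperature. HEK 293T SBE-bla cells had 5 hr compound exposure at 37 C with TGF-beta1 (0.25 ng/mL stock).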

[14] = qHTS assay to identify small molecule agonists of the TGF-beta/Smad signaling pathway - cell viability counter screen (AID 1346829); further: top concentration of the series differs between compounds; nearly all actives have a fitted effect of over 45% in size
Summary of the method: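 Cytotoxicity counter screen: CellTiter-Glo luminescence (30 min, room temperature) measured in the SBE-bla HEK 293T reporter wells after 5 hr compound treatment at 37 C and the 2 hr substrate step.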

[15] = qHTS assay to identify small molecule agonists of the TGF-beta/Smad signaling pathway (AID 1346859; active means well fitted activation curve with a large enough effect in the signal ratio in the repeat runs, not every such curve was filed as active; the % refers to the signal ratio; further: series mostly up to about 77 µM)
Summary of the method: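 SBE-bla HEK 293T, 4,000 cells/well, plated o/n; cpd in DMSO, 5 hr, 37 C/5% CO2; B/G FRET substrate 2 hr RT; ex 405, em 460/530 nm.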

[16] = biological target: Thyrotropin-releasing hormone receptor (Homo sapiens) (UniProt P34981); assay: qHTS assay to identify small molecule antagonists of the thyrotropin-releasing hormone receptor (TRHR) signaling pathway (AID 1346877; active means well fitted inhibition curve with a large enough effect in the repeat runs, not every such curve was filed as active; further: series mostly up to about 51 µM)
Chain of Thyrotropin-releasing hormone receptor (Homo sapiens) (P34981 whole entry, looked up): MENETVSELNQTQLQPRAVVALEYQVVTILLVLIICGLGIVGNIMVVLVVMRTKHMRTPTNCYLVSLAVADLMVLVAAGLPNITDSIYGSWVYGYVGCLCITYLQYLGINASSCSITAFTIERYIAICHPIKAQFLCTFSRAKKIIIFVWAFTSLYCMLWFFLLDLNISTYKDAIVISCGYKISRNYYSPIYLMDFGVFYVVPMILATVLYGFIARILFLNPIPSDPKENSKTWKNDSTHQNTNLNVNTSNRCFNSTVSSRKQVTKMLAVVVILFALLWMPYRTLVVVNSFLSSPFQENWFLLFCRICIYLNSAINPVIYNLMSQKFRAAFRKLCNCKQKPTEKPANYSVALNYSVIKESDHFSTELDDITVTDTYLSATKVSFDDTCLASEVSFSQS
Summary of the method: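 Intracellular calcium fluorescence, read kinetically every second over 3 min, reports TRH-evoked signalling in HEK293 cells carrying TRHR. Test compounds were added 5 min ahead of a 1 nM TRH challenge.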

[17] = biological target: Thyrotropin-releasing hormone receptor (Homo sapiens) (UniProt P34981); assay: qHTS assay to identify small molecule agonists of the thyrotropin-releasing hormone receptor (TRHR) signaling pathway (AID 1346891; calls by dose curve; further: series mostly up to about 58 µM)
Summary of the method: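 Intracellular calcium rise, read as fluorescence every second for 3 min, served as the agonist signal in dye-loaded HEK293 cells expressing TRHR; each compound ran at 15 concentrations in triplicate.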

[18] = biological target: Estrogen receptor (Homo sapiens) (UniProt P03372); assay: qHTS assay to identify small molecule agonists of the estrogen receptor alpha (ER-alpha) signaling pathway in the presence of an antagonist (AID 1259383; calls by dose curve; further: top concentration of the series differs between compounds; nearly all actives have a fitted effect of over 15% in size)
Chain of Estrogen receptor (Homo sapiens) (P03372 whole entry, looked up): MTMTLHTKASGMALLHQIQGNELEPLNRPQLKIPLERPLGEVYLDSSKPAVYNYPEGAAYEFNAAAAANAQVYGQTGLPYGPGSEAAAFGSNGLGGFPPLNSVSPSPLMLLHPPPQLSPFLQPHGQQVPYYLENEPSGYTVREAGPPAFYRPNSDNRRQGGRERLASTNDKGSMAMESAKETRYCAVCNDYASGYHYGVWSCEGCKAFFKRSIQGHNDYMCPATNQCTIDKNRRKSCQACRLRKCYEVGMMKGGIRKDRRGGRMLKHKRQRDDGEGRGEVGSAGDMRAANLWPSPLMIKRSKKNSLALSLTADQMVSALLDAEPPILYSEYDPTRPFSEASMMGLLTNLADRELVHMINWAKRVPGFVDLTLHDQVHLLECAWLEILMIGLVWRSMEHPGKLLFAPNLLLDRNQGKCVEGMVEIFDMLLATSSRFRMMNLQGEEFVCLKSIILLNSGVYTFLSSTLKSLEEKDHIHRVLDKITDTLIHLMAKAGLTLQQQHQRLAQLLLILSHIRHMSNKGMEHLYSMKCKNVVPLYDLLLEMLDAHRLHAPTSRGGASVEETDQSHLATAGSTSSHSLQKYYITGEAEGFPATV
Summary of the method: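 VM7Luc4E2, endog. ER-alpha + 4×ERE-luc; charcoal-stripped FBS, phenol red-free, 5 d; 24hr plating; +10.0nM ICI-182,780 (final); cpds 15 conc, 22hr, 37C/5% CO2; ONE-Glo luminescence.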

[19] = qHTS assay to identify small molecule antagonists of the progesterone receptor (PR) signaling pathway - cell viability counter screen (AID 1346798);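 further: HEK293T PR-UAS-bla cells stimulated with the agonist R5020; series mostly up to about 92 µM; nearly all actives have a fitted effect of over 50% in size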
Summary of the method: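 HEK293T PR-UAS-bla, 2% charcoal-stripped FBS; 4 hr pre-plate; cpd + R5020, 16 h 37C; LiveBLAzer read first; then CellTiter-Glo 30 min RT, luminescence.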

[20] = biological target: Androgen receptor (Homo sapiens) (UniProt P10275); assay: qHTS assay to identify small molecule agonists of the androgen receptor (AR) signaling pathway in the presence of an antagonist (AID 1259381; calls by dose curve; further: nearly all actives have a fitted effect of over 15% in size)
Chain of Androgen receptor (Homo sapiens) (P10275 whole entry, looked up): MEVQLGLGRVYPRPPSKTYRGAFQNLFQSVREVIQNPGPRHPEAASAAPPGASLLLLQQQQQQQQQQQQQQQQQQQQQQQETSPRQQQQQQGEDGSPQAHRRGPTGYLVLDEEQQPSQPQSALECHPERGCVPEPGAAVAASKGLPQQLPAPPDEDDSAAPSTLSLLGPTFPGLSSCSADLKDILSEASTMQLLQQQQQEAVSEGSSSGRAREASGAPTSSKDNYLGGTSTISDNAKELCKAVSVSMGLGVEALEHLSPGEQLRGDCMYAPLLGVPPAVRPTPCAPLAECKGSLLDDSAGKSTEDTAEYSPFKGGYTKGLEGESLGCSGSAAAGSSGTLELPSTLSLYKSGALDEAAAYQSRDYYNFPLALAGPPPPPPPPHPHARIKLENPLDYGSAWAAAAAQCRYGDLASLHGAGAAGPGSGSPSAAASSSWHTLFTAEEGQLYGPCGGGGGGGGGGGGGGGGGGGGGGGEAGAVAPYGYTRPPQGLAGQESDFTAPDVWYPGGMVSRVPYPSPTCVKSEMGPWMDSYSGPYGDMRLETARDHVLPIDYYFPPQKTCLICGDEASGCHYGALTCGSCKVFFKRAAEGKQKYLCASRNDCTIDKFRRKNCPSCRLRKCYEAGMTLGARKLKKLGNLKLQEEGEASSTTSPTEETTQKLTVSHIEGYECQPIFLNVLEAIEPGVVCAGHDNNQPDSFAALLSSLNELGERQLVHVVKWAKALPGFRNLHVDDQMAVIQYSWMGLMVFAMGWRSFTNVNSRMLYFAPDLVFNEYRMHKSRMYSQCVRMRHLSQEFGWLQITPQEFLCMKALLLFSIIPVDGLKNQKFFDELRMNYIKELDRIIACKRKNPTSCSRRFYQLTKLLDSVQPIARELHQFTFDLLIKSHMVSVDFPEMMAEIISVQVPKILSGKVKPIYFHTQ
Summary of the method: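 MDA-kb2 cells, 3,000/well, rested 5hr at 37C/0% CO2 → nilutamide 3.0uM final or buffer → compounds, 15 conc. → 16hr at 37C → ONE-Glo, 30min RT → luminescence.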

Measured: Potency

O=[N+]([O-])c1nccn1CO[C@@H](CO)[C@H](O)CO
inactive: [1] | [2] | [3] | [4] | [5] | [6] | [7] | [8] | [9] | [10] | [11] | [12] | [13] | [14] | [15] | [16] | [17]

CCN(CC)CC1CCCCN1CC(=O)N1c2ccccc2C(=O)Nc2cccnc21 (stereo not drawn)
inactive: [1] | [2] | [3] | [4] | [5] | [6] | [18] | [7] | [8] | [9] | [10] | [19] | [12] | [13] | [14] | [15] | [16] | [17]

O=C1C=CC(=O)O1
inactive: [1] | [2] | [3] | [4] | [5] | [6] | [18] | [7] | [8] | [9] | [10] | [19] | [12] | [13] | [14] | [15] | [16] | [17]

Cc1ncc(CO)c(CN)c1O
inactive: [1] | [2] | [3] | [4] | [5] | [20] | [18] | [7] | [8] | [9] | [10] | [11] | [19] | [12] | [13] | [14] | [15] | [16]

Cc1cc(NS(=O)(=O)c2ccc(N)cc2)nc(C)n1
inactive: [1] | [2] | [3] | [4] | [5] | [6] | [18] | [7] | [8] | [9] | [10] | [12] | [13] | [14] | [15] | [16] | [17]

COc1cc(C)ccc1C(C)C
inactive: [1] | [2] | [3] | [4] | [5] | [6] | [18] | [7] | [8] | [9] | [11] | [19] | [12] | [13] | [14] | [15] | [16] | [17]

Cc1cccc(C)c1NC(=O)CN1CCCCCC1
inactive: [1] | [2] | [3] | [4] | [5] | [6] | [18] | [7] | [8] | [9] | [12] | [13] | [14] | [15]

Cc1c(N)cccc1N
inactive: [1] | [2] | [3] | [4] | [5] | [6] | [7] | [8] | [9] | [10] | [11] | [19] | [12] | [13] | [14] | [15] | [16] | [17]
